Rows were chosen to be rich in hits. Some 12% of all compounds tested hit in one or more screens of this group.
BAZ2B inh = inhibitors of human BAZ2B bromodomain; AlphaScreen BAZ2B-H3K14Ac peptide displacement; actives 4.4% (n = 360,000); Potency, µM (doses to about 114 µM), inactives show top-dose activity change, negative = inhibition, actives largely listed as inhibitors; note: % is set by controls: 0 for no effect and ±100 for the full control effect; nearly all actives have a fitted effect of over 60% in size
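In this displacement format the biotinylated H3(5-23) peptide acetylated at Lys14 serves as ligand at 50 nM, with BAZ2B at 50 nM in PBS pH 7.4 containing 0.01% Tween-20. Donor and acceptor beads are 10 ug/mL final.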
L3MBTL1 inh = inhibitors of human L3MBTL1; Q9Y468; AlphaScreen L3MBTL1–H3K9me1 peptide binding; Potency, µM (titrated, usually from 57.1 µM), for inactives: top-dose activity, negative = inhibition, actives largely listed as inhibitors; actives 0.66% (n = 230,000); AID 485360; note: % is set by controls: 0 for no effect and ±100 for the full control effect; nearly all actives have a fitted effect of over 60% in size
Target sequence (Q9Y468 whole entry, looked up): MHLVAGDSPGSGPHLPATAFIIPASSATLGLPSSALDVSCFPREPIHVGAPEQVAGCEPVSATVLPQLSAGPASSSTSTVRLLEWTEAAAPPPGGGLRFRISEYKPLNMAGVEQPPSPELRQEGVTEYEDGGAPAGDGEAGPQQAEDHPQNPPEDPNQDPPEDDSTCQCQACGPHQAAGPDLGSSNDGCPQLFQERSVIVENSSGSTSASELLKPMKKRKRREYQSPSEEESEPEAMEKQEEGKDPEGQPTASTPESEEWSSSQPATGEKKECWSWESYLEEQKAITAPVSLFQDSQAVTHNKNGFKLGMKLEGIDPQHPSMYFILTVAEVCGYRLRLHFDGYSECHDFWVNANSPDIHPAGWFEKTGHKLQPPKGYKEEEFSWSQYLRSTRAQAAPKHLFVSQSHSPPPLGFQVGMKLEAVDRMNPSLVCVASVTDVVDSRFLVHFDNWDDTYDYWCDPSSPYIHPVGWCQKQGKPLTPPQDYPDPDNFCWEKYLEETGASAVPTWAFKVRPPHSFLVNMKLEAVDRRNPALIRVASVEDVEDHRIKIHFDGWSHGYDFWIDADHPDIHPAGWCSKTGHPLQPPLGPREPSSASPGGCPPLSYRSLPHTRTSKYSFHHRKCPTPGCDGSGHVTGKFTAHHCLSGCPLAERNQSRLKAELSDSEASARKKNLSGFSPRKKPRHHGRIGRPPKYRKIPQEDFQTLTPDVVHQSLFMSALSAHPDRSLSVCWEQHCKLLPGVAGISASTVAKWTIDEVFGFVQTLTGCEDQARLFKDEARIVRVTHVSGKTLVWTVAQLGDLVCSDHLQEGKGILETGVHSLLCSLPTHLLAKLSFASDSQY
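L3MBTL1 (50 nM) pre-complexed 30 min with biotinylated H3(1-15)K9me1 peptide (75 nM), then compounds added for 30 min at room temperature; AlphaScreen streptavidin donor/nickel chelate acceptor beads (10 ug/mL final) read after 30 min dark incubation.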
HP1b chromo inh = inhibitors of HP1-beta chromodomain binding to methylated histone tails. P83916. AlphaScreen HP1-beta / biotin-H3K9me3 peptide binding. Potency, µM (series often up to 114 µM), for inactives: at the highest dose activity change, negative = inhibition, hits mostly inhibitors. actives 0.56% (n = 390,000). AID 540317; note: nearly all actives have a fitted effect of over 70% in size
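AlphaScreen: HP1-beta (50 nM) preformed 30 min with biotin-H3(1-18)K9me3 peptide (50 nM) in PBS pH 7.4, 0.01% Tween-20. Compound added for 30 min at RT, then streptavidin donor/nickel chelate acceptor beads (10 ug/mL) for 30 min.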
G9a inh = inhibitors of human histone lysine methyltransferase G9a. Q96KQ7. G9a H3K9 monomethylation, AlphaScreen, 2 h. Potency, µM (top dose mostly 102 µM), for inactives: at the top dose activity, negative = inhibition, hits mostly inhibitors. actives 8.8% (n = 350,000). AID 504332; note: % is set by controls: 0 for no effect and ±100 for the full control effect; nearly all actives have a fitted effect of over 75% in size
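G9a (20 nM) preincubated 15 min RT with compounds, then 500 nM biotinylated H3K9 peptide and 20 uM SAM added; 2 h RT reaction. Monomethyl-H3K9 product detected by AlphaScreen with anti-H3K9me1 antibody, streptavidin donor and anti-rabbit IgG acceptor beads.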
Sfp PPTase inh = Sfp phosphopantetheinyl transferase inhibition; AID 1490; Potency, µM, for inactives: largest response in the series, negative = inhibition, actives largely listed as inhibitors; actives 3.5% (n = 310,000); Q9F4F7; Biochemical Sfp PPTase activity, qHTS;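 note: the enzyme is Sfp with the accession as filed and its product quenches rhodamine fluorescence; 0% = enzyme reaction without inhibitor and -100% = no enzyme wells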
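With Hepes-Na pH 7.6 buffer containing 10 mM MgCl2, Sfp (15 nM) modified BHQ-2-YbbR (12.5 uM) using rhodamine-CoA (5 uM). Two reads 30 minutes apart at 525/598 nm yielded each well's rate.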
JMJD2A Tudor = inhibitors of human JMJD2A Tudor domain. O75164. AlphaScreen JMJD2A-Tudor / H3K4me3 peptide binding. Potency, µM (top dose mostly 114 µM), for inactives: at the top dose activity change, negative = inhibition, actives largely listed as inhibitors. actives 4.4% (n = 390,000). AID 504339; note: % is set by controls: 0 for no effect and ±100 for the full control effect; nearly all actives have a fitted effect of over 50% in size
Active calls of the source: *; ? = inconclusive; . = not tested or not shown; ! = not confirmed by another sample; [ ] = another dose, or the depositor's remark. Calls come from the whole dose curve; as a rule, active = well fitted curve in the direction sought with a large enough effect; inconclusive = small, poorly fitted or top-dose-only effect, or another doubt; inactive = no such curve, though single readings can be large; an effect the other way counts as inactive or inconclusive. Potency is the fitted concentration of half-maximal effect.

SMILES	BAZ2B inh	L3MBTL1 inh	HP1b chromo inh	G9a inh	Sfp PPTase inh	JMJD2A Tudor
COc1cccc(C(c2sc3nc(C)nn3c2O)N2CCc3ccccc3C2)c1 (stereo not drawn)	-1%	-8%	50µM*	4µM*	32µM*	20µM*
Cc1ccc(C)c(S(=O)(=O)Nc2ccc(O)c3ccccc23)c1	50µM*	-45%	16µM*	28µM*	71µM*	50µM*
CCc1c(C)nc(N2CCN(c3ccc(OC)cc3)CC2)[nH]c1=O	6%	-5%	17%	22%	14%	-6%
CC(C)c1cc(-c2n[nH]c(=S)n2Cc2ccccc2)cs1	-12%	-7%	0%	?	-4%	-27%
COc1cccc(OC)c1OCCN(C)C	35µM*	.	?	?	8%	1µM*
CCOc1cccc(-c2nnc3sc(-c4ccco4)nn23)c1	4%	0%	-11%	7.9µM*	-15%	-32%
CCCC(=Nc1ccccc1)C1=C(O)C(C(=O)OC)C(C)(C)CC1=O (stereo not drawn)	?	-2%	10%	?	5%	-15%
Nc1nc(C(F)(F)F)cc(=O)[nH]1	1%	0%	10%	21%[59 µM]	3%	-13%
Cc1cc(C)nc(NC(=O)c2cc(-c3ccc(C)s3)nc3ccccc23)c1	24%	32%	73%	64%[59 µM]	-9%	34%
O=C(CCS(=O)(=O)c1nc(-c2ccc3c(c2)OCO3)cc(C(F)(F)F)n1)Nc1ccc(Br)cc1	2%	.	41%	-1%[59 µM]	.	7%
CCOC(=O)CSc1nc2c(c(=O)[nH]c(=O)n2C)n1CCc1ccccc1	3%	-1%	19%	-1%	4%	-8%
C/C(=N\NC(=O)c1ccccc1F)c1ccc2c(c1)Nc1ccccc1S2	-1%	-7%	17%	?	-15%	-19%
CCC(C)(C)n1nnnc1C(c1cc2ccc(C)cc2[nH]c1=O)N(Cc1cccnc1)Cc1ccco1 (stereo not drawn)	?	-3%	-8%	50µM*	-18%	?
COc1cccc(/C=C/C(=O)NCc2cn3cc(Cl)ccc3n2)c1	-12%	-6%	28%	-4%	18%	-14%
Cc1ccc(/C=C/C(=O)OCC(=O)Nc2ccc3[nH]c(=O)[nH]c3c2)o1	6%	0%	16%	40µM*	.	-16%
CNC(=O)c1cc2cc(OC)ccc2oc1=N	-25%	3%	13%	56µM*	-20%	-7%
O=[N+]([O-])c1ccccc1/C=N/NC1=NCCCCC1	-27%	-8%	16%	3%[59 µM]	-9%	-8%
CCCCNC(=O)CCn1c(=O)c2ccccc2n(Cc2ccccc2C#N)c1=O	1%	.	31%	6%[59 µM]	.	6%
Cc1cc(C)c(C#N)c(SCCN2CCCCC2)n1	0%	.	23%	?	19%	-1%
NC1(C(=O)O)C[C@H](C(=O)O)[C@H](C(=O)O)C1 (stereo partly drawn)	.	.	.	26%[59 µM]	50µM*!	.
COc1cc2nc(=S)n3[nH]c(CCn4nc(C)cc4C)nc3c2cc1OC	5%	.	0%	1µM*	?	-23%
COc1ccccc1CNCC(=O)Nc1ccccc1-n1cccc1	50µM*	-22%	?	10µM*	?	22µM*
C#CCOCCOCCOCCNc1nc(N2CCN(C(=O)[C@H]([C@@H](C)CC)n3cc([C@@H](N)CC(C)C)nn3)CC2)nc(N2CCN(C(=O)[C@H](Cc3ccc(O)cc3)n3cc([C@@H](N)C(C)CC)nn3)CC2)n1 (stereo partly drawn)	79µM*	-3%	12%	6%[12.7 µM]	3%	?
CCCCC1(C)OC(=O)C(=Cc2ccc(N(CC)CC)cc2)C(=O)O1 (stereo not drawn)	56µM*	-6%	12%	71µM*	-7%	?
COc1ccc(C2Nc3cccc4cccc(c34)N2)cc1Br	45µM*	.	?	35µM*	-16%	40µM*
SMILES	BAZ2B inh	L3MBTL1 inh	HP1b chromo inh	G9a inh	Sfp PPTase inh	JMJD2A Tudor
CCCCN1C(=O)C(O)=C(C(C)=O)C1c1ccccc1[N+](=O)[O-] (stereo not drawn)	?	4%	42%	?	18µM*	-27%
C(=N\Nc1nc2ccccc2[nH]1)/c1ccc2c(c1)OCO2	-21%	0%	14%	-7%	-80%	-35%
O=C(OCn1ncc(Br)c(Br)c1=O)c1ccc(F)cc1	0%	.	32%	-25%[12.7 µM]	50µM*	-10%
COc1ccc(N/C(=C2\CCCC2=O)C2CCCCC2)cc1	.	.	-11%	.	.	56µM*
COCCNC(=S)N/N=C/c1ccc(N2CCOCC2)cc1	-39%	-5%	31%	7%[59 µM]	-27%	-24%
O=C1C=C(Nc2ccccc2)C(=O)c2ccccc21	7.9µM*	?	?	14µM*	-16%	?
CCOC(=O)c1c(Nc2cccc(C(=O)OC)c2)nnc(-c2ccccc2)c1-c1ccccc1	?	.	-3%	?	.	-33%
Cc1sc2nc(C(C)Sc3n[nH]c(N)n3)[nH]c(=O)c2c1C (stereo not drawn)	-5%	-12%	.	25µM*	56µM*	.
COC(=O)c1ccc(OCCN2CCCCCC2)cc1	?	14%	4%	35µM*	-18%	-28%
Cc1cccc2nc(CSCc3ccco3)cn12	?	?	4%	45µM*	32µM*	-34%
COc1cccc(NC(=O)Nc2nc(-c3ccc(OC)c(OC)c3)cs2)c1	?	.	?	?	2%	?
CCOC(=O)C1=C(C)Nc2ccc(C)cc2S1	50µM*	-8%	?	?	50µM*	-25%
O=C1c2oc3ccc(Cl)cc3c(=O)c2C(c2ccccn2)N1CCCN1CCOCC1 (stereo not drawn)	?	-5%	25%	20µM*	25µM*	-35%
Cc1ccc(NC(=O)COc2ccc(Br)cc2C)cc1	-2%	19%	24%	5%[59 µM]	8%	1%
Cc1cc(N)ncc1[N+](=O)[O-]	.	.	13%[57 µM]	.	.	-3%
O=C(CC(=O)Nc1ccccc1[N+](=O)[O-])Nc1ccccc1[N+](=O)[O-]	-15%	.	12%	1%	8%	-24%
CCOc1ccccc1NC(=O)c1cc2c(=O)n(Cc3cccnc3)ccc2nc1C	-16%	.	-15%	6%[59 µM]	.	-24%
Cc1ccc(N2C(=O)C(Cl)=C(Nc3c(C)n(C)n(-c4ccccc4)c3=O)C2=O)cc1	-35%	-5%	0%	5µM*	?	-30%
CCOC(=O)c1nnc(-c2ccccc2)nc1Sc1c(Cl)cccc1Cl	?	.	-22%	40µM*	-7%	?
Cc1cccc(NC(=O)CCN2CCCCC2)c1	3%	2%	40%	-19%	-1%	-5%
COc1cc2nc(Nc3cccc(C)c3)nc(N)c2cc1OC	-14%	.	22%	-47%[59 µM]	.	-19%
O=C(CN1C(=O)CCC1=O)NNc1ccc2ccccc2c1	-16%	-7%	32%	8.9µM*	1%	-20%
CN1CC(=O)Nc2cc(C(=O)O)ccc21	3%	.	18%	?	.	-14%

High-throughput results: PubChem, National Center for Advancing Translational Sciences (NCATS)
